Measured values published in PubChem BioAssay (NCI).
“And” between values parts separate entries of the source, which are not always exact repeats. Equal values may be shown once. This is part of a sample that, as a whole, favours compounds with a hit. Of some 83,000 tested, about 20% had one in any assay.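 Treatment: one concentration, 48 hours, 96-well format. Scoring: percent growth, with anything below 10 considered active.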 The source made the active and inactive calls.

How the values were obtained:
Assay in all cases: NCI-60 one-dose screen, 48 h (100 = growth as untreated, 0 = no growth, -100 = all killed)
NCI-H23 lung = test system: NCI-H23 lung
NCI-H226 lung = test system: NCI-H226 lung
NCI-H322M lung = test system: NCI-H322M lung
HOP-62 NSCLC = test system: HOP-62 NSCLC
NCI-H460 lung = test system: NCI-H460 lung
HOP-92 NSCLC = test system: HOP-92 NSCLC
NCI-H522 lung = settings: 10 µM unless noted
A549/ATCC NSCLC = test system: A549/ATCC NSCLC
786-0 renal = test system: 786-0 renal
DU-145 prostate = test system: DU-145 prostate
K-562 leukemia = test system: K-562 leukemia
MALME-3M melanoma = test system: MALME-3M melanoma
MDA-MB-231 breast = test system: MDA-MB-231 breast
RXF 393 renal = test system: RXF 393 renal
SF-268 CNS = test system: SF-268 CNS
SF-295 CNS = test system: SF-295 CNS
SF-539 CNS = test system: SF-539 CNS
UACC-257 melanoma = settings: 10 µM unless noted
M14 melanoma = test system: M14 melanoma
COLO 205 colon = test system: COLO 205 colon

Measured: growth

O=C(Nc1c(Cl)cccc1Cl)Oc1cccc2cccnc12
inactive: NCI-H23 lung; 10 µM 36.5% | NCI-H23 lung; 100 µM 20.2% | NCI-H226 lung; 10 µM 66.1% | NCI-H226 lung; 100 µM 13.9% | NCI-H322M lung; 10 µM 23.7% | NCI-H322M lung; 100 µM 25% | HOP-62 NSCLC; 10 µM 47.5% | HOP-62 NSCLC; 100 µM 28.8% | NCI-H460 lung; 10 µM 27.1% | HOP-92 NSCLC; 10 µM 53.2% | HOP-92 NSCLC; 100 µM 23.2% | A549/ATCC NSCLC; 10 µM 38% | A549/ATCC NSCLC; 100 µM 18.2% | 786-0 renal; 10 µM 72% | 786-0 renal; 100 µM 31.3% | DU-145 prostate; 10 µM 82.5% | DU-145 prostate; 100 µM 49.1% | K-562 leukemia; 10 µM 11.3% | K-562 leukemia; 100 µM 11.1% | MALME-3M melanoma; 10 µM 52.8% | MALME-3M melanoma; 100 µM 47.5% | MDA-MB-231 breast; 10 µM 49.5% | MDA-MB-231 breast; 100 µM 20.4% | RXF 393 renal; 10 µM 73.3% | RXF 393 renal; 100 µM 64.4% | SF-268 CNS; 10 µM 51.4% | SF-268 CNS; 100 µM 21.7% | SF-295 CNS; 100 µM 19.6% | SF-539 CNS; 10 µM 28.2% | SF-539 CNS; 100 µM 22.9% | M14 melanoma; 10 µM 40% | M14 melanoma; 100 µM 12.3%
active: NCI-H460 lung; 100 µM 9% | NCI-H522 lung -4.33% [100 µM] | SF-295 CNS; 10 µM -11.3% | UACC-257 melanoma -8.59% [100 µM]

COc1ccc(-c2cscc2N)cc1
inactive: NCI-H23 lung; 10 µM 79.4% | NCI-H23 lung; 100 µM 74.2% | NCI-H226 lung; 10 µM 106% | NCI-H226 lung; 100 µM 86.6% | HOP-62 NSCLC; 10 µM 55.8% | HOP-62 NSCLC; 100 µM 57.6% | NCI-H460 lung; 10 µM 83.5% | NCI-H460 lung; 100 µM 33.8% | HOP-92 NSCLC; 10 µM unless noted 68.7% [100 µM] | NCI-H522 lung 34.8% [100 µM] | A549/ATCC NSCLC; 10 µM 76.7% | A549/ATCC NSCLC; 100 µM 46.1% | 786-0 renal; 10 µM 98.6% | 786-0 renal; 100 µM 37.1% | COLO 205 colon; 10 µM 78% | DU-145 prostate; 10 µM 83.3% | DU-145 prostate; 100 µM 69.8% | K-562 leukemia; 10 µM 54.4% | K-562 leukemia; 100 µM 22.9% | MALME-3M melanoma; 10 µM 138% | MALME-3M melanoma; 100 µM 66.9% | MDA-MB-231 breast; 10 µM 55.3% | MDA-MB-231 breast; 100 µM 50.8% | RXF 393 renal; 10 µM 106% | RXF 393 renal; 100 µM 89.5% | SF-268 CNS; 10 µM 91% | SF-268 CNS; 100 µM 41.3% | SF-295 CNS; 10 µM 54.1% | SF-295 CNS; 100 µM 40.9% | SF-539 CNS; 10 µM 78.7% | SF-539 CNS; 100 µM 44.3% | UACC-257 melanoma 41.2% [100 µM] | M14 melanoma; 10 µM 76.1% | M14 melanoma; 100 µM 43.4%
active: COLO 205 colon; 100 µM -68.1%

CC1OC2CC(=O)OC2C2=C1C(=O)c1c(O)cccc1C2=O (stereo not given)
active: NCI-H23 lung; 10 µM unless noted -89.9% | NCI-H226 lung; 10 µM unless noted -80% | NCI-H322M lung; 10 µM unless noted -29.1% | HOP-62 NSCLC; 10 µM unless noted -88.2% | NCI-H460 lung; 10 µM unless noted -0.634% | HOP-92 NSCLC; 10 µM unless noted -92% | NCI-H522 lung -89.1% | A549/ATCC NSCLC; 10 µM unless noted 2.68% | 786-0 renal; 10 µM unless noted -87.9% | DU-145 prostate; 10 µM unless noted -98.3% | K-562 leukemia; 10 µM unless noted -7.94% | MALME-3M melanoma; 10 µM unless noted -77.4% | MDA-MB-231 breast; 10 µM unless noted -65.9% | RXF 393 renal; 10 µM unless noted -96.4% | SF-268 CNS; 10 µM unless noted -92.9% | SF-295 CNS; 10 µM unless noted -8.69% | SF-539 CNS; 10 µM unless noted -89.5% | UACC-257 melanoma -78.5% | M14 melanoma; 10 µM unless noted -87.7%

O=C1c2ccccc2C(=O)N1c1ccccc1
inactive: NCI-H23 lung; 10 µM unless noted 106% | NCI-H226 lung; 10 µM unless noted 101% | NCI-H322M lung; 10 µM unless noted 99.1% | HOP-62 NSCLC; 10 µM unless noted 96.9% | NCI-H460 lung; 10 µM unless noted 104% | HOP-92 NSCLC; 10 µM unless noted 104% | NCI-H522 lung 90.9% | A549/ATCC NSCLC; 10 µM unless noted 90.7% | 786-0 renal; 10 µM unless noted 105% | COLO 205 colon; 10 µM unless noted 106% | DU-145 prostate; 10 µM unless noted 109% | K-562 leukemia; 10 µM unless noted 106% | MALME-3M melanoma; 10 µM unless noted 105% | MDA-MB-231 breast; 10 µM unless noted 89.7% | RXF 393 renal; 10 µM unless noted 112% | SF-268 CNS; 10 µM unless noted 108% | SF-295 CNS; 10 µM unless noted 94.9% | SF-539 CNS; 10 µM unless noted 103% | UACC-257 melanoma 101% | M14 melanoma; 10 µM unless noted 106%

O=C(Nc1ccccc1)Oc1c(Cl)c(Cl)c(Cl)c(Cl)c1Cl
inactive: NCI-H23 lung; 10 µM unless noted 93.8% and 93.2% | NCI-H226 lung; 10 µM unless noted 96.2% and 88.3% | NCI-H322M lung; 10 µM unless noted 94.1% and 106% | HOP-62 NSCLC; 10 µM unless noted 101% and 78.8% | NCI-H460 lung; 10 µM unless noted 109% and 103% | HOP-92 NSCLC; 10 µM unless noted 74.9% and 63.8% | NCI-H522 lung 87.9% | A549/ATCC NSCLC; 10 µM unless noted 106% and 91.9% | 786-0 renal; 10 µM unless noted 105% and 97.1% | COLO 205 colon; 10 µM unless noted 97.9% and 106% | DU-145 prostate; 10 µM unless noted 110% and 101% | K-562 leukemia; 10 µM unless noted 101% and 93.9% | MALME-3M melanoma; 10 µM unless noted 89% and 104% | MDA-MB-231 breast; 10 µM unless noted 88.2% and 94.2% | RXF 393 renal; 10 µM unless noted 113% and 110% | SF-268 CNS; 10 µM unless noted 94.2% and 98.8% | SF-295 CNS; 10 µM unless noted 97.4% and 91.8% | SF-539 CNS; 10 µM unless noted 99.7% and 90.6% | UACC-257 melanoma 109% and 103% | M14 melanoma; 10 µM unless noted 101% and 95.3%
